High-throughput results: PubChem BioAssay, several laboratories
PfHsp40 yeast = rescue of yeast from PfHsp40 toxicity, primary screen, S. cerevisiae, ATP luminescence | S. cerevisiae expressing PfHsp40, growth rescue | growth rescue, % at 12.5 µM | hit rate 0.68% among 340,000; in the data active = growth rescue above about 28%, passing the limit was not always enough; inconclusive = no clear call, values can overlap the other calls;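 also: yeast W303a lacking pdr1 and pdr3 grown in galactose medium; growth measured after three days at 30 °C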
PrPC surface inh = inhibitors of human cell surface prion protein PrPC, primary screen, cell-based, TR-FRET | Major prion protein (Homo sapiens), P04156 | TR-FRET read-out | inhibition, % at 13.8 µM | hit rate 0.43% among 370,000; in the data active = inhibition above about 24%
GDH-TPI counter = GDH-TPI coupling enzyme inhibitors, primary screen, artefact control for M. tuberculosis FBA inhibitor project, biochemical, absorbance, full deck | hit rate 1.2% among 360,000 | inhibition, % at 4.8 µM | GDH-TPI coupled enzyme counterscreen, NADH absorbance | AID 588335, 2011; in the data active = inhibition above about 30%
FBA Mtb inh = Mtb FBA enzyme inhibitors, primary screen, biochemical, fluorescence, strain H37Rv. purified M. tuberculosis FBA, fluorescence read-out. inhibition, % at 1 µM. hit rate 2.3% among 360,000; in the data active = inhibition above about 27%
Target sequence (P9WQA3 whole entry, looked up): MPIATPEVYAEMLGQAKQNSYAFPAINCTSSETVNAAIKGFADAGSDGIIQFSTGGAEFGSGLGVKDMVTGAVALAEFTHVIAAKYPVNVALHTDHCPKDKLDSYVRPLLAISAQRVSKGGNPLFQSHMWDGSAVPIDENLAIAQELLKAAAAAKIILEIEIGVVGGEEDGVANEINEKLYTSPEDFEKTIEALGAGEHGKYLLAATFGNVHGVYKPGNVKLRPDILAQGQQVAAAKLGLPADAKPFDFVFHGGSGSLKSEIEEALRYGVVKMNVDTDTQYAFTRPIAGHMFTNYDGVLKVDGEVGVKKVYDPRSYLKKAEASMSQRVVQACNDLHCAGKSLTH
PrP UTR inh = inhibition of PrP 5' UTR reporter expression; cell-based PrP 5' UTR mRNA reporter, plate reader; hit rate 0.35% among 340,000; inhibition, % (test concentration not listed); in the data active = inhibition above about 52%
BJeLR lethal = MLPCN primary cell-based screen for lethality selective to Ras in HRASV12 cells; BJeLR (HRASV12) viability, CellTiter-Glo ATP luminescence, 48 h; inhibition, % (test concentration not listed); hit rate 0.17% among 300,000; AID 1554, 2009; in the data active = inhibition above about 50%; inconclusive = no clear call, values can overlap the other calls
Hits are given with their value; 0 = inactive; ? = inconclusive; - = no result given; + = active, no number. Compounds with a hit are over-represented: about 4.5% of the library has one in this group of screens.

SMILES | PfHsp40 yeast | PrPC surface inh | GDH-TPI counter | FBA Mtb inh | PrP UTR inh | BJeLR lethal
CC1(C)CC(=O)c2c(nc(SCC(=O)Nc3nsc(-c4ccccc4)n3)c(C#N)c2-c2ccccc2)C1 | 0 | 0 | 0 | 0 | 0 | 59
NC(=NCc1ccccc1)NC(=O)OCc1ccccc1 | - | 0 | - | - | - | -
COC(=O)/C=C1\S/C(=N/N=C/c2ccccc2)NC1=O | 0 | 0 | 45.7 | 0 | 0 | 0
Cc1ccc(Cn2ncc(Cl)c(Cl)c2=O)cc1 | 0 | 0 | 0 | 0 | 0 | 0
Cc1oc(/C=N/NC(=O)CC2(C)OCCO2)cc1Br | 0 | 0 | 0 | 0 | 0 | 0
COc1nc(-c2ccccc2)cc(-c2ccc(OC)c(OC)c2)n1 | 0 | 0 | 36 | 0 | 0 | 0
O=C(c1cccnc1)N1CCN(c2ccc(Cl)cc2)CC1 | 0 | 0 | 32.1 | 0 | 0 | 0
O=C(CC1S/C(=N/N=C/c2cccs2)NC1=O)Nc1ccc(Cl)cc1 (stereo unspecified) | 0 | 0 | 31 | 0 | 0 | 0
O=C(c1ccccc1C(F)(F)F)N1CCC(Oc2cccnc2)CC1 | - | 0 | - | - | - | -
CN(CCO)c1cccc2c1S(=O)(=O)N(Cc1cn(Cc3ccc(Cl)cc3)nn1)Cc1ccccc1O2 | - | 0 | - | - | - | -
COc1cccc(/C=N/Nc2ccnc(=O)[nH]2)c1O | 0 | 0 | 36 | 0 | - | 0
CN1CCN(c2ccc(C(CC(N)=O)NC(=O)c3ccccc3)cc2[N+](=O)[O-])CC1 (stereo unspecified) | 37.0 | 0 | 0 | 0 | 0 | 0
Cc1ccc(-c2cc(C(F)(F)F)c(C#N)c(=O)[nH]2)cc1 | 0 | 0 | 0 | 138.8 | 0 | 0
CC1(CC(=O)N/N=C/c2ccc(-c3cccc(C(F)(F)F)c3)o2)OCCO1 | 0 | 0 | 37 | 0 | 0 | 0
Cc1c(NC(=S)N/N=C/c2ccc(Br)cc2)c(=O)n(-c2ccccc2)n1C | 0 | 0 | 0 | 0 | 0 | 0
C/C(=N\Nc1ccc([N+](=O)[O-])cc1)c1ccc(O)cc1 | 180 | 0 | 0 | 0 | 0 | 0
Cc1ccc(-c2cc(C(=O)NN=Cc3cccc(OCc4ccccc4)c3)[nH]n2)cc1C | - | 0 | - | - | - | -
CCn1c(SCC(=O)c2ccccc2)nc2sc3c(c2c1=O)CCN(C)C3 | 0 | 0 | 0 | 0 | 0 | 0
CCCCCCCNC(=O)C1(CC2CC(c3cccc(Br)c3)=NO2)CCN(C(=O)CCCCCBr)CC1 (stereo unspecified) | 45 | 0 | 0 | 0 | 0 | 0
Cc1cc(/C=C2/NC(=O)NC2=O)c(C)n1-c1ccc(N2CCOCC2)cc1 | 0 | 0 | 34 | 0 | 0 | 0
OC(c1ccc(-c2ccccc2)cc1)c1ncc(-c2ccc(F)cc2)[nH]1 (stereo unspecified) | - | 0 | 0 | 0 | - | -
COc1ccc(C=NNC(=S)NN=Cc2ccc(OC)c(OC)c2)cc1OC | 0 | 0 | 64 | 0 | 0 | -
Cn1c(=O)c(N=O)c(N)n(Cc2ccccc2)c1=S | 0 | 0 | 32 | 0 | 0 | 0
CCOc1ccc(Cc2onc3c2C(=O)CCC3)cc1OCC | 0 | 0 | 0 | + | 0 | 0
COc1ccc(C2C(C(=O)Nc3ccc(C)c(C)c3)CCC(=O)N2c2ccc(OC)cc2)cc1 (stereo unspecified) | - | 0 | - | - | - | -
SMILES | PfHsp40 yeast | PrPC surface inh | GDH-TPI counter | FBA Mtb inh | PrP UTR inh | BJeLR lethal
Cc1ccccc1Cn1cc(CN2[C@@H](CC(C)C)COc3cccc(F)c3S2(=O)=O)nn1 | - | 0 | - | - | - | -
CC(C)NC(=S)N/N=C/c1cccs1 | 0 | 0 | 38.4 | 0 | 0 | 0
CC(=O)NC1CCCCN(Cc2cccc(F)c2)C1=O (stereo unspecified) | - | 0 | - | - | - | -
c1ccc2c(c1)ncn2-c1ccc(-c2ccnc3ncnn23)cc1 | 0 | 0 | 0 | 0 | 0 | 0
COc1cc(OC)c(OC)cc1/C=N/NC(=S)NCC1CCCO1 (stereo unspecified) | 0 | 0 | 34 | 0 | 0 | 0
COC(=O)C1CN(Cc2cn(CCOC(C)=O)nn2)CCS(=O)(=O)N1Cc1ccc(OC)cc1 (stereo unspecified) | - | 0 | - | - | - | -
COc1cccc2c1nc(C)c1cc(C)oc12 | 0 | 0 | 0 | 0 | 0 | 0
O=c1[nH]cccc1-c1nc2ccccc2[nH]1 | 0 | 0 | 42 | + | - | 0
